# Compound activity: PubChem BioAssay, National Center for Advancing Translational Sciences (NCATS)
# HCV inhibitor: inhibitors of hepatitis C virus infection; Huh7.5.1 HCVcc-Cre infection, luciferase reporter, 44 h; Potency, µM (top dose mostly 41.8 µM), without a hit: top-dose activity change, negative = inhibition, most hits filed as inhibitors; 340,000 tested, 3.4% active; AID 651820
#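 Antiviral activity was scored by luciferase reporter output from cells infected with HCVcc-Cre (~0.5 moi) in presence of compound, 44 h infection period, cells seeded 1,000/well 4 h prior.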
# Pf growth 96h: P. falciparum growth inhibition at 96 hour, primary screen for plastid delayed-death inhibitors; P. falciparum luciferase reporter growth, 96 h; Potency, µM (doses to about 28.7 µM), for inactives: top-dose activity change, negative = inhibition, actives largely listed as inhibitors; 320,000 tested, 6.9% active; AID 504834
#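 P. falciparum expressing integrated firefly luciferase, in erythrocytes at 2% hematocrit, 0.05% parasitemia, incubated with compounds 96 h at 37 C, 5% CO2. Growth inhibition read as loss of luminescence; two-generation exposure targets delayed-death apicoplast inhibitors.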
# AMA1-RON2 inh: AMA1-RON2 (P. falciparum) interaction inhibition; AlphaScreen AMA1-biotinylated RON2 peptide binding; 360,000 tested, 0.2% active; Potency, µM (titrated, usually from 58.2 µM), for inactives: top-dose activity change, negative = inhibition, usual class: inhibitors;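 note: 0% = vehicle wells and -100% = peptide control; nearly all actives have a fitted effect of over 45% in size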
#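 AMA1 (3D7) with his tag at 25 nM final met compounds first, then biotinylated RON2 peptide at 25 nM; detection used donor plus acceptor beads, 10 µg/mL apiece, read by AlphaScreen after 30 min at room temperature.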
# Pf growth 48h: inhibits P. falciparum growth in the first generation, 48 h; P. falciparum luciferase growth in erythrocytes, 48 h; Potency, µM (top dose mostly 28.7 µM), for the others: top-dose activity change, negative = inhibition, usual class: inhibitors; 310,000 tested, 5.9% active
#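 Read-out is firefly luciferase luminescence from an integrated reporter in P. falciparum, so falling signal marks reduced parasite growth. Infected erythrocytes were at 2% hematocrit and 0.1% parasitemia (final) in Albumax-supplemented RPMI 1640.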
# * = called active by the depositor; ? = inconclusive; / = no result given; [ ] = another dose, or the depositor's remark. Compounds with a hit are over-represented: about 11% of the library has one in this group of screens. Calls come from the whole dose curve; as a rule, active = well fitted curve in the direction sought with a large enough effect; inconclusive = small, poorly fitted or top-dose-only effect, or another doubt; inactive = no such curve, though single readings can be large; an effect the other way counts as inactive or inconclusive. Unless noted, % is set by controls: 0 for no effect and ±100 for the full control effect; potency is the fitted concentration of half-maximal effect.
SMILES,HCV inhibitor,Pf growth 96h,AMA1-RON2 inh,Pf growth 48h
CCN(CC)C(=O)Oc1ccc2oc(=O)cc(-c3cc4cccc(OC)c4o3)c2c1,11µM*,4%,-4%,0%
CCOc1ccc(CCNC(=O)c2ccc3nc(CC)c(CC)nc3c2)cc1,?,13µM*,0%,-12%
Cc1nn(C)c(C(=O)Nc2ccc(S(=O)(=O)NC34CC5CC(CC(C5)C3)C4)cc2)c1Br,10µM*,-91%,-12%,?
CCN1CCc2c(sc(NC(=O)c3ccc(S(=O)(=O)N4CCCC4)cc3)c2C(=O)NC)C1,-14%,15µM*,-15%,10µM*
CN(Cc1cccs1)C(=O)CSc1nc(N)cc(N)n1,-4%,25%,9%,11%
COC(=O)[C@@]1(Cc2ccccc2)[C@@H]2C(=CC(=O)[C@H]2CC(=O)C(=O)N(C)C)CN1C(=O)c1ccccc1,?,10µM*,-1%,?
CS(=O)(=O)c1ccc(NC(=O)c2cccc(S(=O)(=O)N3CCN(Cc4ccccc4)CC3)c2)cc1,10µM*,9.3µM*,-10%,?
CCc1cccc(C)c1NC(=O)CSc1nc(C)c(C)o1,-1%,38%,22%,69%
O=C(Nc1cccc(F)c1)N(Cc1ccc(Cl)cc1)CC(O)C(F)(F)F (stereo unspecified),11µM*,2.6µM*,8%,8.3µM*
O=C(Cn1nnc2ccccc2c1=O)NC1CCCc2ccccc21 (stereo unspecified),-6%,10µM*,18%,8%
O=C(c1ccc(Cl)s1)N1CCN(c2ccccc2)CC1,?,?,0%,-17%
O=C(NCCCN1CCN(CCCNC(=O)c2ccccc2F)CC1)c1ccccc1F,-11%,2%,0%,4%
O=Cc1[nH]c2ccccc2c1N(C(=O)CCl)c1ccc([N+](=O)[O-])cc1,?,0%,-1%,?
COc1cc2cc(CCCOC(=O)c3ccc(C#N)cc3)oc(=O)c2cc1OC,17%,-1%,-2%,3%
CCCCCC(C)NC(=O)c1cc(S(=O)(=O)N2CCCCC2)ccc1N1CCOCC1 (stereo unspecified),-25%,?,-3%,13µM*
COc1ccccc1Nc1nc(-c2ccccc2O)nc2ccccc12,4µM*,?,0%,?
CCC(CO)Oc1cc(NCc2ccc(OC)cc2)c2ncn(C(C)C)c2c1 (stereo unspecified),?,?,-24%,15µM*
COc1ccc(/C=N/NC(=O)c2ccc3nc[nH]c3c2)cc1OC,8%,135%,9%,-9%
Cc1ccc(-c2cc(-c3ccccc3)no2)c(O)c1,9%,?,-4%[11.6 µM],?
CCOc1ccc(-c2nnc(-c3ccccc3)o2)cc1,-7%,2.1µM*,12%,50%
Cc1ccc2c(c1)C1CN(C)CCC1N2C(=O)c1cn(-c2ccccc2)nc1-c1ccccc1 (stereo unspecified),?,?,-18%,13µM*
O=C(COC(=O)c1ccc([N+](=O)[O-])s1)Nc1ccccc1,34%,-23%,-3%,2%
O=C(NCCc1csc(-c2cccnc2)n1)c1ccc(Br)o1,?,8.3µM*,0%,?
COc1cc(C=C(c2nc3ccccc3s2)c2nc3ccccc3s2)cc(OC)c1O,10µM*,?,?,?
COc1cc([N+](=O)[O-])c2nc(C)ccc2c1[N+](=O)[O-],6.3µM*,/,-1%,/
SMILES,HCV inhibitor,Pf growth 96h,AMA1-RON2 inh,Pf growth 48h
COc1ccc(NC(=O)CCS(=O)(=O)c2ccc3c(c2)oc(=O)n3C)cc1OC,12%,?,-15%,4%
Cc1ccc(NC(=O)CCNS(=O)(=O)c2ccc3c(c2)oc(=O)n3C)c(C)c1,17%,12µM*,-2%,?
Cn1c(=O)oc2cc(S(=O)(=O)NCCC(=O)N3CCN(c4ccccc4F)CC3)ccc21,10%,32%,7%,?
COc1ccccc1-c1nc(SCC(=O)N2CCC(C(N)=O)CC2)n[nH]1,7%,-47%,-22%,-11%
CCCCNC(=O)c1ccc(CNc2c(N3CCC(C(=O)OCC)CC3)c(=O)c2=O)cc1,?,?,0%,12µM*
N#Cc1ccc(CSc2nnc(-c3cccc(S(=O)(=O)N4CCCCC4)c3)o2)cc1,?,?,3%,13µM*
Cc1ccc(C)c(Cn2c3ccccc3c3cnn(CC(=O)NCCN4CCOCC4)c(=O)c32)c1,-28%,9.3µM*,0%,?
COc1ccc(C(=O)C2CCCN(Cc3c(F)ccc(F)c3F)C2)c(OC)c1 (stereo unspecified),?,-22%,-10%,?
O=C1C=C(NCc2ccc3c(c2)OCO3)CC(c2ccccc2)C1 (stereo unspecified),-4%,-17%,7%,1%
Cc1cc(C)cc(NC(=O)c2ccc(CNc3c(N4CCCC4)c(=O)c3=O)cc2)c1,-26%,0.52µM*,-8%,?
CC(=O)Nc1ccc(NC(=O)CSc2nnc(NC(=O)Cc3ccc(F)cc3)s2)cc1,/,2%,7%,9%
CSC1=NCCN1C(=O)Cc1ccc(-c2ccccc2)cc1,?,55%,-20%,26%
O=C(Nc1cccnc1)c1ccc([N+](=O)[O-])s1,?,?,-4%,5.2µM*
C=CCNc1nc(NCc2ccc(N(C)C)cc2)c2sc(-c3ccccc3)cc2n1,/,/,2.8µM*,/
CN(CC(=O)Nc1ccc(Cl)cc1)C(=O)c1cccc(S(=O)(=O)N2CCN(Cc3ccccc3)CC2)c1,11µM*,?,-12%,1%
C[C@@H](NC(=O)c1nc[nH]c1C(=O)NCCCCCNC(=O)OC(C)(C)C)c1ccccc1,?,/,131%,/
Cc1csc(NC(=O)c2cccc(S(=O)(=O)N3CCCCC3)c2)n1,-1%,?,-4%,?
COc1ccc(Cc2nc(C(=O)Nc3ccc(F)cc3)cs2)cc1,10µM*,-1%,3%,/
Cc1ccc([N+](=O)[O-])cc1S(=O)(=O)NCCc1c(C)[nH]c2c(C)cccc12,-9%,9.3µM*,-3%,10%
CSc1nc2c(c(=O)[nH]1)C(c1cccc(Cl)c1)CC(=O)N2 (stereo unspecified),18%,13%,-8%,-15%
O=C(NNS(=O)(=O)c1ccc(F)cc1)C1CC(c2cccnc2)=NO1 (stereo unspecified),10%,154%,-2%,55%
CC(=O)c1sc(NC(=O)c2ccc(F)c(S(=O)(=O)N3CCOCC3)c2)nc1C,?,?,-1%,?
CCn1c(SCC(=O)Nc2ccc(C)cc2)nc2sc3c(c2c1=O)CCN(C)C3,?,0.37µM*,-15%,3.7µM*
CCO/N=C(\C)c1c(O)c2ccccc2n(C)c1=O,2%,12%,9%,-16%
Cc1occc1C(=O)NC1CCCc2ccccc21 (stereo unspecified),20%,6%,-9%,13µM*
O=c1[nH]c(=S)[nH]c2c1C(c1cccc(C(F)(F)F)c1)OC(CCc1ccccc1)C2 (stereo unspecified),/,/,84%,/
O=C(NCc1ccc2[nH]c3c(c2c1)CCCC3)c1ccc(S(=O)(=O)N2CCCCC2)cc1,?,10µM*,7%,?
